# In the library only some 8.5% were active in any assay of this set; here they are far more common.
# GoLoco inh red – blocks human Gai1 binding to RGS12 GoLoco peptide, red readout | AID 880 | Potency, µM (top dose mostly 61.6 µM), for the others: at the top dose activity, negative = inhibition, usual class: inhibitors | Gai1:RGS12 GoLoco peptide FP, rhodamine, 10 min | 230,000 compounds, 0.44% hits; active = well fitted inhibition curve with a large enough effect, not every such curve was filed as active; inactive = no such curve, though single readings can be large or run the other way; note: potency is the fitted concentration of half-maximal effect; nearly all actives have a fitted effect of over 30% in size
# Target sequence (P63096 whole entry, looked up): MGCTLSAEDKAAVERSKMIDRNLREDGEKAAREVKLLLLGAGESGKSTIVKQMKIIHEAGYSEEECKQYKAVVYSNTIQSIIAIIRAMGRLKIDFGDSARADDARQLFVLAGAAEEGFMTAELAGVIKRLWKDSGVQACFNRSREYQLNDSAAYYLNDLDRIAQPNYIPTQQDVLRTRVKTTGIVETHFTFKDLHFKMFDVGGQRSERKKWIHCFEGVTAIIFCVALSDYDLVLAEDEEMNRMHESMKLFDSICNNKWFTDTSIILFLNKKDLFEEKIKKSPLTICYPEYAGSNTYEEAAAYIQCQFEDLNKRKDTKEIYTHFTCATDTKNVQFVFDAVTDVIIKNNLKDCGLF
# FBPA coupling cs – inhibits coupling enzyme system, counter-screen for aldolase hits; coupling enzyme system counterscreen, AmpLite Red fluorescence; activity change, negative = inhibition, % at 58.2 µM, hits read low; 290,000 compounds, 0.67% hits; AID 2472; in the data active = activity change below about -30%
#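 Compounds tested against the coupling enzymes alone at 57.5 uM final; readout was AmpLite Red fluorescence (525/598 nm) after 20 min at RT.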
# NPSR antagonist – neuropeptide S receptor (human) antagonism, cAMP | CHO-NPSR cells, cAMP TR-FRET, antagonist mode | 220,000 compounds, 1% hits | Potency, µM (top dose mostly 38.3 µM), inactives show at the highest dose activity change, negative = inhibition, most hits filed as inhibitors | Q6W5P4; active = well fitted curve in the direction sought with a large enough effect; inconclusive = small, poorly fitted or top-dose-only effect, or another doubt; inactive = no such curve, though single readings can be large; an effect the other way counts as inactive or inconclusive; note: potency is the fitted concentration of half-maximal effect; nearly all actives have a fitted effect of over 50% in size
# ALDH1A1 inh – inhibitors of human aldehyde dehydrogenase 1A1; P00352; Potency, µM (doses to about 75.3 µM), for inactives: at the highest dose activity, negative = inhibition, most hits filed as inhibitors; Purified ALDH1A1, NADH fluorescence, propionaldehyde substrate; AID 1030; 220,000 compounds, 7.3% hits;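 note: potency is the fitted concentration of half-maximal effect; plate controls were no enzyme wells and a reference inhibitor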
# KDM4E inh – blocks human JMJD2E demethylase activity; B2RXH2; JMJD2E catalytic domain, FDH-coupled NADH fluorescence (FDH is formaldehyde dehydrogenase); Potency, µM (doses to about 57.1 µM), for inactives: top-dose activity change, negative = inhibition, usual class: inhibitors; 230,000 compounds, 1.6% hits; AID 2147;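 note: potency is the fitted concentration of half-maximal effect; 0% = wells with enzyme and -100% = buffer wells without enzyme; nearly all actives have a fitted effect of over 50% in size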
# Target sequence (B2RXH2 1-337 limits assumed): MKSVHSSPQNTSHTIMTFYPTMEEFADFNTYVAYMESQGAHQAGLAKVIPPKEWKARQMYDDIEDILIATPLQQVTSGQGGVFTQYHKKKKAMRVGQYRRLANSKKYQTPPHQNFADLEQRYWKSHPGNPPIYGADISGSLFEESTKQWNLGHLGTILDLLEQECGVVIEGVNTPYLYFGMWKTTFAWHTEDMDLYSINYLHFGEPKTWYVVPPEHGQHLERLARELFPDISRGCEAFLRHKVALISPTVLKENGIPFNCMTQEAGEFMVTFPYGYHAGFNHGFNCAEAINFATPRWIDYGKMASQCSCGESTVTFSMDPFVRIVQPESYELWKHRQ
# Sfp PPTase inh – inhibitors of Bacillus subtilis Sfp phosphopantetheinyl transferase. Q9F4F7. 310,000 compounds, 3.5% hits. Potency, µM, inactives show largest response in the series, negative = inhibition, usual class: inhibitors. Biochemical Sfp PPTase activity, qHTS; active = well fitted curve in the direction sought with a large enough effect; inconclusive = small, poorly fitted or top-dose-only effect, or another doubt; inactive = no such curve, though single readings can be large; an effect the other way counts as inactive or inconclusive;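 note: the enzyme is Sfp with the accession as filed and its product quenches rhodamine fluorescence; potency is the fitted concentration of half-maximal effect; 0% = enzyme reaction without inhibitor and -100% = no enzyme wells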
#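 Compounds were incubated with enzyme (final 15 nM) for 15 min at room temperature before substrate addition started the reaction. Fluorescence at 525 nm excitation, 598 nm emission was recorded immediately and after 30 minutes.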
# Starred values were filed as active, the others as inactive; ? = inconclusive; . = no result shown; [ ] = dose if it differs, or a comment. Unless noted, calls come from the whole dose curve; as a rule, active = well fitted inhibition curve with a large enough effect (not every such curve was filed as active); inconclusive = small, poorly fitted or top-dose-only effect, or another doubt; inactive = no such curve, though single readings can be large or run the other way. Unless noted, % is set by controls: 0 for no effect and ±100 for the full control effect.
SMILES,GoLoco inh red,FBPA coupling cs,NPSR antagonist,ALDH1A1 inh,KDM4E inh,Sfp PPTase inh
O=C(c1ccc2c(c1)OCO2)C1CCCN(C(=O)NCc2ccccc2)C1 (stereo not drawn),5%,-2,9%,-8%,-4%,9%
CC#C[C@]1(O)CC[C@H]2[C@@H]3CCC4=CC(=O)CCC4=C3[C@@H](c3ccc(N(C)C)cc3)C[C@@]21C,-13%,-1,13µM*,-14%,-9%,-5%
O=[N+]([O-])C(/C=C(\Cl)[N+](=O)[O-])=C(N1CCCCC1)N1CCCCC1,4%,-2,-15%,14µM*,-8%,14%
O=C(NN=C1CCCCCC1)c1cn(-c2ccccc2)nc1-c1ccccc1,6%,1,-22%,3.5µM*,8%,-11%
O=C1C2CC=C(Cl)CC2C(=O)N1CCN1CCOCC1 (stereo not drawn),8%,2,0%[46.1 µM],-3%,1%,11%
O=c1[nH]c2cc3c(cc2cc1CN(Cc1nnnn1CC1CCCO1)C1CCCC1)OCO3 (stereo not drawn),-18%,2,12%[46.1 µM],?,?,0%
COc1cc2c(C#N)c(N3CCc4ccccc4C3)nc(N)c2c(N)n1,19%,-49*,-10%[46.1 µM],?,?,35µM*
Cc1ccc(-n2c(SCn3nnc4ccccc4c3=O)nnc2-c2cccnc2)c(C)c1,54%,-2,?,22µM*,-15%,-28%
Cc1nc2c(C)cccc2c(SC(=N)N)c1CC=C(Cl)Cl,3%,3,-6%[7.67 µM],.,-7%,?
O=C(CSc1nnc(SCc2ccc(Cl)cc2)s1)N/N=C/c1c[nH]c2ccccc12,-4%,-10,-31%,-1%,-1%,-23%
Cc1cnc(NC(=O)c2c(Cl)cnn2C)s1,.,.,.,.,.,0%
COc1ccc(NC(=O)CSc2ccc(-c3ccco3)nn2)cc1OC,.,.,.,.,.,45µM*
CCOC(=O)c1cnc(SCC(=O)c2ccc(C)cc2)nc1N,-5%,-1,-12%[46.1 µM],1%,1%,6%
CC1(C)Cc2c(c(N3CCOCC3)nc3snc(Br)c23)CO1,0%,6,-12%[46.1 µM],?,-5%,45µM*
CCOP(=O)(OCC)/C(=N/OC(=O)c1ccc(OC)cc1)C(N)=O,4.5µM*,0,-2%[7.67 µM],.,0%,12%
COC(=O)CSc1ncnc2c1sc1nc(-c3ccco3)c3c(c12)CC(C)(C)OC3,31%,1,-2%[46.1 µM],?,?,11µM*
C=CCn1c(=S)[nH]c2sccc2c1=O,-4%,-8,-17%,32µM*,?,-38%
O=C(NNC(=O)c1ccc(-c2ccccc2)cc1)Nc1ccc(F)cc1F,.,.,.,.,.,-5%
Cc1ccc(-c2ccc(C(=O)Nc3ccccc3)o2)c2ccccc12,9%,-14,-21%,?,-5%,40µM*
CN(C)C(=O)c1ccc2c(c1[N+](=O)[O-])C(=O)c1ccccc1C2=O,7%,-43*,-10%[46.1 µM],9%,8%,17%
CC[C@H](CO)NCCN[C@@H](CC)CO,1%[21.6 µM],3,.,14%[20.9 µM],-1%[25.5 µM],?
C=CCN1C(=O)/C(=C/c2ccsc2)SC1=S,2%,3,29%,?,4%,-3%
COc1ccc(C(=O)NC(CCSC)C(=O)N2CCCCCC2)cc1 (stereo not drawn),.,1,.,.,.,7%
COc1cc(OC)cc(C(=O)NC(C)CNc2ccc(Cl)cc2[N+](=O)[O-])c1 (stereo not drawn),.,-1,.,.,.,1%
COc1ccc(C(=O)c2ccc([N+](=O)[O-])cc2)cc1S(=O)(=O)N1CCC(C(=O)O)CC1,.,3,.,.,.,13%
SMILES,GoLoco inh red,FBPA coupling cs,NPSR antagonist,ALDH1A1 inh,KDM4E inh,Sfp PPTase inh
CCN(CC)C(=O)CSc1nnc(-c2ccc(F)cc2)n1N,3%,4,1%[46.1 µM],?,4%,11%
CC1(C)CC(=O)C(N=Nc2cc(S(=O)(=O)N3CCOCC3)ccc2Cl)=C(O)C1,14%,-2,-10%,0.1µM*,-8%,-2%
C=CS(=O)(=O)c1sc(Cl)c(N2CCOCC2)c1[N+](=O)[O-],-15%,7,?,0.22µM*,-3%,22µM*
COC(=O)CSC1=C(C#N)C(=O)NC2(CCCCC2)S1,-30%,6,-3%[46.1 µM],?,?,25µM*
NNc1nc2cccnc2n(CCNc2ncc(C(F)(F)F)cc2Cl)c1=O,23%,-1,-7%,1.6µM*,?,?
CS(=O)(=O)Nc1cccc(-c2nccc(-n3ccnc3)n2)c1,-10%,0,.,-5%,?,56µM*
O=C(Nc1nc(-c2ccccc2)cs1)C1c2ccccc2Oc2ccccc21,82%,-1,?,1.8µM*,0%,-2%
Cc1ccsc1/C=N/NS(=O)(=O)c1ccc([N+](=O)[O-])cc1,17%,4,-5%,-12%,2%,4%
C=CCc1c(OC)ccc2c1c(S(=O)(=O)c1ccc(C)cc1)cn2COC,.,-8,.,.,.,4%
CCSc1nnc(NC(=O)c2cc(C)nc3ccccc23)s1,1%,0,-17%[46.1 µM],-8%,7%,8%
COC(=O)Cn1c2[n+](c3ccccc31)CC(O)CS2 (stereo not drawn),3%,1,-8%[46.1 µM],3%,6%,14%
O=C(COc1ccc2ccc(=O)oc2c1)NCCCN1CCCC1=O,.,.,.,.,.,14%
COc1ccc(-n2cc(-c3ccccc3)c3c(N4CC(C)OC(C)C4)ncnc32)cc1 (stereo not drawn),9%,0,-55%,?,?,-16%
CCOC(=O)c1cc(C)n(CCc2ccccc2)c1C,0%,-2,-20%[46.1 µM],-13%,1%,1%
CCCCCCCCCCCCCCCCSCC(COC)COP(=O)([O-])OCC[N+](C)(C)C (stereo not drawn),.,0,.,.,.,-1%
CCCCc1c(CCC)c(=N)c2ccccc2n1C,11µM*,2,3%[46.1 µM],-5%,?,2%
Cc1ccccc1OCC(O)Cn1c(=N)n(Cc2ccccc2)c2ccccc21 (stereo not drawn),0%,1,10µM*,.,0%,-24%
COCCN(C(=S)Nc1ccc(C)c(C)c1)C(C)c1ccco1 (stereo not drawn),-3%,-1,?,-2%,-2%,8%
COc1ccc(CCNc2ccc(C(CC(N)=O)NC(=O)c3cc(OC)ccc3OC)cc2[N+](=O)[O-])cc1 (stereo not drawn),.,3,.,.,.,6%
CN(C)c1ccc(C(=S)N2CCOCC2)cc1,1%,0,-4%[46.1 µM],?,4%,1%
O=C(NCSc1ccnc(SCNC(=O)c2ccc(F)cc2)n1)c1ccc(F)cc1,1%,1,-6%[46.1 µM],?,-23%,8.9µM*

# Source: PubChem BioAssay
